This note sets out measurements from PubChem BioAssay.

Active and inactive are the calls of the source. How the calls were made is not given here.

Broadly, the inhibition is the relative decrease from the control value, in per cent.

The target in this assay is Pantothenate synthetase (Mycobacterium tuberculosis (strain ATCC 25618 / H37Rv)) (UniProt P9WIL5). The assay is described as follows: Coupled enzyme confirmation of inhibitors against recombinant Mtb PanC (AID 375).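 Further: 0% = full reaction with vehicle and 100% = no enzyme background.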 To be noted: coupled enzyme assay; at 10 µM, stronger effect = higher value.
Pantothenate synthetase (Mycobacterium tuberculosis (strain ATCC 25618 / H37Rv)), sequence (P9WIL5 whole entry, looked up): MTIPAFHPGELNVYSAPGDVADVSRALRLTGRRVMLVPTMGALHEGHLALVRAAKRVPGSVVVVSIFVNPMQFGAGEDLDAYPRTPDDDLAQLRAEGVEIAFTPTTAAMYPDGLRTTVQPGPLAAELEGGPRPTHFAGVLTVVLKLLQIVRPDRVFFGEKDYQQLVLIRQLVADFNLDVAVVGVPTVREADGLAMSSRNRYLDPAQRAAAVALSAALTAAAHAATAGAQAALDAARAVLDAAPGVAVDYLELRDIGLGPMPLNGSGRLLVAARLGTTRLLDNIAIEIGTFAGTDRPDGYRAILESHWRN
In the case of `CC(C)Cn1c(N)c(C(=O)COC(=O)c2cc(-c3ccco3)nc3ccccc23)c(=O)n(C)c1=O`, the inhibition is 7% (inactive). On to `N#CCc1nc(CSc2nc3ccccc3s2)cs1`, for which the inhibition was 7% (inactive). In the case of `O=C(Cc1cccs1)Nc1ccccc1NC(=O)Cc1cccs1`, the inhibition was 0% (inactive). The result for `O=C(Cn1c(=O)n(Cc2ccc3c(c2)OCO3)c(=O)c2ccccc21)N1CCCc2ccccc21` reads 0% (inactive); that for `O=C(Cn1c(C(=O)NCC2CCCO2)cc2sccc21)c1ccccc1` (stereo not given), 0% (inactive). The figure for `CCOC(=O)C1CCCN(c2nc3ccccc3nc2C(C#N)C(=O)NCc2ccccc2)C1` (stereo not given) is 0% (inactive).

In the case of `CCOc1ccc2ccccc2c1C(=O)N1CCN(c2ccccc2)CC1`, the inhibition is 9% (inactive). The result for `Cc1nnc(C)c2c(C)n(-c3ccc(Br)cc3)c(C)c12` reads 0% (inactive). The figure for `CCOC(=O)CSc1ncnc2c1cnn2-c1ccc(C)cc1` is 15% (inactive); for `COc1ccc2c(c1)C(C)=CC(C)(C)N2C(=O)CSc1nnc(-c2ccc(C)cc2)o1` it is 0% (inactive). The figure for `COC(=O)c1ccc2c(c1)nc(C)n2CCO` is 0% (inactive). `CCC(C)NC(=O)CC1Oc2ccc(C)cc2NC1=O` (stereo not given): the inhibition is 0% (inactive). The figure for `Cc1ccc(C(C)C)c(OCCCN2CC(C)OC(C)C2)c1` (stereo not given) is 0% (inactive); for `CCOC(=O)N1CCN(C(=O)CSc2nnc(COc3ccccc3)o2)CC1` it is 2% (inactive). Take `Oc1cccc(C=NCc2ccccc2)c1O`: the inhibition is 0% (inactive). The figure for `CCc1nn2c(N3CCOCC3)cc(C)nc2c1-c1ccc(F)cc1` is 0% (inactive); for `COc1ccccc1NC(=O)N1c2ccc(F)cc2CCC1C` (stereo not given) it is 8% (inactive); for `O=C(NCc1ccco1)c1cc2n(n1)C(C(F)(F)F)CC(c1ccc(F)cc1)N2` (stereo not given) it is 9% (inactive). The result for `CCOC(=O)CC(=O)CSc1[nH]c(=O)cc(C)c1C#N` reads 8% (inactive).

As to `COc1ccc(C(=O)NCCC(C)C)cc1S(=O)(=O)N1CCOCC1`, the inhibition is 9% (inactive). With `Cc1cc2nc(C3CCN(CC4COc5ccccc5O4)CC3)[nH]c2cc1C` (stereo not given), the inhibition is 6% (inactive). The figure for `COc1cccc(C2CC(c3ccccc3)n3ncnc3N2)c1` (stereo not given) is 8% (inactive); for `CCCN1C(=O)c2cc(C(=O)O)ccc2C1O` (stereo not given) it is 0% (inactive). In the case of `Cc1cc(C(=O)NCc2ccc(S(N)(=O)=O)cc2)cs1`, the inhibition was 16% (inactive).

`C=CCNC(=O)CNS(=O)(=O)c1ccc(F)cc1`: the inhibition is 2% (inactive). The result for `COc1cc(S(=O)(=O)N2CCOCC2)ccc1NC(=O)COC(=O)c1ccccn1` reads 0% (inactive). The result for `N#CCC(=O)Nc1ncn(Cc2ccccc2Cl)n1` reads 0% (inactive).

Take `c1ccc(OCCCn2nnc(-c3cccnc3)n2)cc1`: the inhibition is 3% (inactive). On to `CCc1cc2c(NCCC(=O)O)ncnc2s1`, for which the inhibition is 1% (inactive).

Regarding `CC(=O)N1CCN(S(=O)(=O)c2ccc(S(=O)(=O)NCC(C)C)cc2)CC1`, the inhibition was 5% (inactive). The result for `CC(Oc1ccccc1)C(=O)N1CCCc2ccccc21` (stereo not given) reads 0% (inactive); that for `CCOC(=O)C(NC(C)=O)(Nc1ccc(S(=O)(=O)Nc2nccs2)cc1)C(F)(F)F` (stereo not given), 3% (inactive); that for `O=C(Cn1c(NCCO)nc2ccccc21)c1ccccc1`, 6% (inactive).

Take `CCCc1nc(N2CCOCC2)c(C#N)c2c1CCCC2`: the inhibition was 4% (inactive).

With `Cc1ccc2cc(CN(CC(C)C)C(=O)C3CCCO3)c(=O)[nH]c2c1` (stereo not given), the inhibition was 0% (inactive).

Regarding `Cc1ccc(-c2cc(C(F)F)nc(NCc3cccnc3)n2)cc1`, the inhibition was 0% (inactive).

On to `CCCCCn1c(CCNC(=O)CCC)nc2ccccc21`, for which the inhibition is 0% (inactive). With `CCCN1CCN(C(=O)c2cn(CC(C)C)c(=O)c3cc(OC)c(OC)cc23)CC1`, the inhibition was 5% (inactive).

As for `CCOC(=O)CSc1nc2sc(C)c(C)c2c(=O)[nH]1`, the inhibition was 0% (inactive). For the molecule `CCOC(=O)c1oc2cc(OCC(N)=O)ccc2c(=O)c1-c1ccc(OC)c(OC)c1`, the inhibition was 3% (inactive).
